# Source: PMC4336329 (PLoS ONE, 2015)
# The whole screen tested about 310,000 compounds, of which about 14,000 (4.5%) showed an effect of 50% or more. Effects have a minus sign here. The sample holds strong results, similar compounds and a random draw of the others, so the mix is not that of the screen.
# Target: human ether-à-go-go-related gene (hERG) potassium channel (human, UniProt Q12809)
# Test: primary screen, population patch clamp on CHO cells stably expressing hERG; higher = less effect of the substance
# 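Further: peak tail current of the secondary pulse compared with the same well before compound.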
# human ether-à-go-go-related gene (hERG) potassium channel, sequence (Q12809 whole entry, looked up): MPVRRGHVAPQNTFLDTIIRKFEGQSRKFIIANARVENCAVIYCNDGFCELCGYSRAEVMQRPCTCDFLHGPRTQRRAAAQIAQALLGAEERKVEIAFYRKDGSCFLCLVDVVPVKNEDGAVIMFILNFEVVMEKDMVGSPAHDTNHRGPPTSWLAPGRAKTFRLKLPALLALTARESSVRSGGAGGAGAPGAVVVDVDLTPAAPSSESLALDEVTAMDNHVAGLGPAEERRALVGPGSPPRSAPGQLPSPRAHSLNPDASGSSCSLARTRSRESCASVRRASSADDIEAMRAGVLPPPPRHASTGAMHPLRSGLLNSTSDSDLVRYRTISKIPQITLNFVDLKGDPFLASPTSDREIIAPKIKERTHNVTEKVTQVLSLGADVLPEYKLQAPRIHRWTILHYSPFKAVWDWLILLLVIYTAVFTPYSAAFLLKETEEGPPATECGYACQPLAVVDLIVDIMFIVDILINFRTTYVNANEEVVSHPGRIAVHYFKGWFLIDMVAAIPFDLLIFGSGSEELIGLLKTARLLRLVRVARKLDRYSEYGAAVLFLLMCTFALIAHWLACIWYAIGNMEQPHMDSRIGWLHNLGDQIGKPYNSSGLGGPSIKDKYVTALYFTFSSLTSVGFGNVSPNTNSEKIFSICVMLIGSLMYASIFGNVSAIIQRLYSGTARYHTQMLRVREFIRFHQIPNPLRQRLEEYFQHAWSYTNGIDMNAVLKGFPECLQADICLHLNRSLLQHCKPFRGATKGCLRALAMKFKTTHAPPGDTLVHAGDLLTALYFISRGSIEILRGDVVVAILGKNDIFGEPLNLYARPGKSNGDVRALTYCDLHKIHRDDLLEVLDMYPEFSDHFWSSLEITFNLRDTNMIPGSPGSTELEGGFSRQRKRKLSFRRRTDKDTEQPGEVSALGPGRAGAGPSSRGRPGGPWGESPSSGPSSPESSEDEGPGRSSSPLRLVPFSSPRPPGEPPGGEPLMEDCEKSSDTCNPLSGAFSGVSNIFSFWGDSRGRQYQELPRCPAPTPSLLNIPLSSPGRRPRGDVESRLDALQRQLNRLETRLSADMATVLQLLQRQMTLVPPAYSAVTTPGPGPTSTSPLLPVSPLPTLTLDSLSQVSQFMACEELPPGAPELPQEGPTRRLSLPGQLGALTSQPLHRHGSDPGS
row,Structure (SMILES),"hERG current change (%, negative = inhibition) at 10uM [%]"
1,COc1ccc(CN2CCN(Cc3ccccc3F)CC2)cc1OC.O=C(O)C(=O)O,-22.6
2,Cc1ccc(OCCOc2cccc(Br)c2)c([N+](=O)[O-])n1,0.558
3,CN(C)CCCN(C(=O)COc1ccccc1)c1nc2cc3c(cc2s1)OCCO3,-45
4,COc1ccc(S(=O)(=O)N2CCCN(CC(=O)Nc3ccc4c(c3)OCO4)CC2)cc1,-61.5
5,COc1ccc(NC(=S)NC(=O)/C=C/c2ccco2)cc1,-4.31
6,O=S(=O)(/N=C(/Nc1ccccc1F)c1ccccc1)c1ccccc1,4.57
7,O=C(c1ccc(C(F)(F)F)cc1)N1CCN(c2ccc(N3CCOCC3)nn2)CC1,-67.9
8,COc1ccccc1CC(=O)N1CCN(c2cccc(C(F)(F)F)c2)CC1,-9.71
9,Cc1cc(O)c(C(C[N+](=O)[O-])c2ccc(Cl)cc2Cl)c(=O)o1 (stereo not drawn),6.51
10,CCN1CCN(c2ccc(N3CCN(C(=O)c4ccc(Br)o4)CC3)nn2)CC1,-71.5
11,Cc1cccc(NC(=S)N(CCCN2CCCC2)Cc2cccn2Cc2ccc(Cl)cc2)c1,-71.8
12,COc1ccc(NC(=O)Cn2nnc(C(=O)NCc3ccc4c(c3)OCO4)c2N)c(OC)c1,18.1
13,CCOCCCNc1nc(-c2ccccc2)nc2ccccc12.Cl,-27.5
14,Cc1nc(-c2ccc(F)cc2)c(CC(=O)Nc2cccc(S(=O)(=O)N3CCOCC3)c2)s1,-15.8
15,COc1ccc(OC)c(CCNC(=O)CCn2nc(C)c3c(C)n(-c4ccccc4)nc3c2=O)c1,18.5
16,Cc1ccc(-c2ccc(=O)n(CC(=O)N3CCC4(CC3)OCCO4)n2)cc1,5.07
17,COc1cccc(N2C(=O)/C(=C/c3ccc(C)o3)C(=O)NC2=S)c1,15
18,CCOc1ccccc1CN1CCN(Cc2cc(=O)c3ccccc3[nH]2)CC1CCO (stereo not drawn),-66.6
19,CC1CC(OC(=O)c2ccccc2)CC(C)N1C.Cl (stereo not drawn),-5.09
20,Cc1cc(C)c2c(c1)c(C)cc1nnc(SCC(=O)c3cccs3)n12,-2.98
21,CCCNC(=O)c1ccc2c(c1)ncn2-c1ccccc1OC,-60.3
22,CC(=O)c1cnc2n(c1=O)CCS2,27.8
23,Nc1c(N=O)c(=O)[nH]c(=O)n1-c1ccccc1,10.2
24,CN1CCc2c(OCC(=O)NC3CCCCC3)cccc2C1=O,13.6

row,Structure (SMILES),"hERG current change (%, negative = inhibition) at 10uM [%]"
1,CCOc1cccc(-c2nn3c(-c4ccco4)nnc3s2)c1,-49.4
2,Cc1ccc(S(=O)(=O)NC(=O)c2cc(C)n(CCCn3ccnc3)c2C)cc1,-2.28
3,O=C(CSc1nc(-c2ccc(F)cc2)cs1)N1CCc2ccccc21,-1.23
4,CC1=CC(=O)c2c(O)ccc(O)c2C1=O,-42.6
5,CC(Sc1ccc(S(=O)(=O)N2CCOCC2)cn1)C(=O)Nc1ccc(Cl)cc1Cl (stereo not drawn),-56.1
6,Cn1cncc1C#Cc1c(C=O)n(C)c2ccccc12,19.8
7,O=C(/C=C/c1ccccc1)N1CCN(c2c(Cl)cccc2[N+](=O)[O-])CC1,-20.8
8,O=C(C1=C[C@H](c2ccccc2)C[C@H](OCc2ccc(CO)cc2)O1)N1CCN(Cc2ccccc2)CC1,-41.2
9,CCN(CC(=O)Nc1ccc2c(c1)OCCO2)C(=O)CSCC(=O)Nc1ccc(C)cc1,-31.1
10,O=C(N/N=C(\c1ccccc1)c1cccnc1)c1cccc(F)c1,-61.5
11,COc1ccc([C@H]2CC(=O)C=C(c3cc4ccccc4c4ccccc34)C2)cc1,13.6
12,O=c1cc(/N=C/c2coc3c(ccc4ccccc43)c2=O)[nH]c(=S)[nH]1,11
13,COc1cc(CN2CCN(C3CCC3)CC2CCO)cc(OC)c1 (stereo not drawn),8.54
14,CC(C)n1cnc2c(N(C)c3ccccc3)nc(N(CCN(C)C)Cc3ccccc3)nc21,-73.1
15,Cc1oc(-c2ccccc2F)nc1CN1CCC(C(=O)NCc2ccco2)CC1,-38
16,O=S(=O)(NC1CCCC1)c1cc(F)ccc1F,-8.75
17,C[C@@H](C(=O)NCc1ccccc1)[C@H]1C[C@]1(C)[C@H](NC(=O)OCc1ccccc1)c1ccccc1,-21.3
18,NC(=O)c1nsc(C(=O)N(c2ccc(F)cc2)C(C(=O)NC2CCCC2)c2ccncc2)c1N (stereo not drawn),-0.193
19,Cc1ccc(C)c(NC(=O)c2sc(Cl)nc2-c2ccccc2)c1,13.9
20,Cc1cc[n+](CC(=O)c2ccc(NC(=O)c3ccccc3)cc2)cc1.[Br-],2.6
21,OCC1(CCc2ccccc2)CCCN(CCCC(F)(F)F)C1 (stereo not drawn),-51.7
22,CCOC(=O)c1sc(NC(=O)CSc2nc(C)cc(C)c2C#N)c(C#N)c1C,8.19
23,C=CCn1c(C)nnc1SCC(=O)Nc1nccs1,16.6
24,Cn1cc(CNCc2ccccc2OCC(O)CN2CCc3ccccc3C2)cn1 (stereo not drawn),-0.11
